In PubChem BioAssay AID2100 (National Center for Advancing Translational Sciences (NCATS), 2009):
Out of some 300,000 compounds screened, about 1,200 (0.4%) were called active. Inconclusive results (about 3%) are left out. Calls follow the shape of the dose curve; as a rule, active = well fitted inhibition curve with a large enough effect; inconclusive = small, poorly fitted or top-dose-only effect, or another doubt; inactive = no such curve, though single readings can be large or run the other way. The list comes from a sample in which actives are over-represented; it also holds similar structures and randomly drawn compounds. A call without a number means that no potency is given here.

molecular target: Lysosomal alpha-glucosidase (Homo sapiens) (UniProt P10253); assay: qHTS Assay for Inhibitors and Activators of Human alpha-Glucosidase Cleavage of Glycogen; conditions: recombinant GAA, glycogen substrate, Amplex Red glucose oxidase fluorescence; series mostly up to 76.3 µM;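 also: the screen sought inhibitors and activators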
Description: NIH Chemical Genomics Center [NCGC] NIH Molecular Libraries Probe Production Centers Network [MLPCN] MLPCN Grant: R03 MH084841-01 Assay Submitter (PI): Wei Zheng NCGC Assay Overview: Alpha-glucosidase is responsible for the hydrolysis of terminal, non-reducing 1,4-linked alpha-D-glucose residues, which releases alpha-D-glucose. It is a lysosomal hydrolase that is required for the degradation of a small percentage (1-3%) of cellular glycogen in humans. Deficiency of this enzyme results in glycogen-storage disease type II (GSDII), also referred to as Pompe disease, an autosomal recessive disorder. Structurally normal glycogen is accumulated in the lysosomes and cytoplasm in affected patients, primarily in muscle tissues. Excessive glycogen storage within lysosomes may interrupt normal functioning of other organelles and leads to cellular injury. In turn, this leads to enlargement and dysfunction of the entire organ involved (eg: cardiomyopathy and muscle weakness). It has been reported that the improper folding and trafficking of alpha-glucosidase resulting from genetic mutations may account for a significant number of Pompe patients. […] We optimized this alpha-glucosidase assay in 1536-well plate format for identification of novel small molecule inhibitors or activators with structures other than the sugar analogs in order to develop new pharmacological chaperones. Previous assays of alpha-Glucosidase have utilized a non-natural fluorescent substrate to probe enzyme activity. The present assay measures enzyme activity on glycogen using a coupled-assay system to glucose oxidase.
NCGC Assay Protocol Summary: This is an enzyme assay using glycogen from bovine liver (Sigma catalog #: G0885) as the substrate and recombinant human alpha-glucosidase as the enzyme preparation. Upon hydrolysis of the substrate, the glucose product can be detected using the Amplex Red Glucose Oxidase Assay Kit (Invitrogen catalog #: A22189). The product of this reaction can be read with a fluorescence plate reader with an excitation at 573 nm and an emission at 610 nm. Data were normalized to the controls for basal activity (without enzyme) and 100% activity (with enzyme). The AC50 values were determined from concentration-response data modeled with the standard Hill equation. Assay buffer for enzyme reaction: 50 mM citric acid (titrated with potassium phosphate to pH 5.0), 0.01% Tween-20 (pH 5.0 is an optimal condition for this enzyme assay) Assay buffer for Amplex Red reaction: Tris-HCl, pH 7.5 1536-well assay protocol for the alpha-glucosidase assay: (1) Add 2 ul/well alpha-glucosidase enzyme solution (4 nM final) (2) Add 23 nL compounds in DMSO solution. The final titration was 0.7 nM to 77 uM. (3) Add 1 ul of glycogen substrate solution (30 ug) (4) Incubate at 37 C for 40 min (5) Add 2 ul tris-HCl buffer with Amplex Red reagents (6) Incubate 45 min at room temperature. (7) Detect the assay plate in a ViewLux plate reader (PerkinElmer) with Ex=573 nm and Em=610nm. Keywords: Alpha-glucosidase, Pompe Disease, pharmacological chaperone, chaperone therapy, high throughput screening, alpha-glucosidase inhibitor, MLSMR, MLSCN, NIH Roadmap, qHTS and NCGC
Potency is read from the fitted curve at half-maximal effect.

| Compound | Potency |
| --- | --- |
| Cc1cccc(OCCSc2nc3ccccc3n2CC(=O)N2CCCCC2)c1C | inactive |
| COc1ccc(N2CCN(S(=O)(=O)c3ccc4c(c3)NC(=O)C(C)C(=O)N4)CC2)cc1 (stereo unspecified) | inactive |
| CCN1C(=O)c2cccc3c(S(=O)(=O)Nc4ccccc4O)ccc1c23 | inactive |
| Cn1c(SCC(=O)N/N=C/c2ccc(O)c(O)c2)nc2ccccc21 | 8.91 µM (active) |
| c1cnn(-c2cc(N3CCOCC3)ncn2)c1 | inactive |
| COc1ccc(NC(=O)CSc2nc3ncccc3[nH]2)c(OC)c1 | inactive |
| COc1ccc(OC)c(Nc2nc(-c3ccc(O)c(O)c3)cs2)c1 | 28.2 µM (active) |
| COc1ccc(CNC(=O)COCc2cc(-c3cccs3)on2)cc1OC | inactive |
| CCOc1ccc(CNC(=O)C2CCN(c3nnc(-n4cccc4CNc4ccc(C)cc4)s3)CC2)cc1OC | 31.6 µM (active) |
| COc1ccc(CNC(=O)c2cc3c(-c4ccccc4F)nn(C)c3s2)c(OC)c1 | inactive |
| CCCOc1ccc(C2c3c(-c4ccccc4O)n[nH]c3C(=O)N2Cc2cccnc2)cc1 (stereo unspecified) | inactive |
| CCOc1ccc2nc(N3CCCC(C(=O)Nc4cc(C)ccc4C)C3)sc2c1 (stereo unspecified) | inactive |
| CCc1nn(CC(=O)N2CCN(c3ccc(Cl)cc3)CC2)c(=O)c2cc3occc3n12 | inactive |
| CCc1nnc(SCc2c(F)cccc2Cl)c2cc3sccc3n12 | inactive |
| CC1=Nc2cc(C(=O)N3CCC(C)CC3)ccc2Sc2ccc(Cl)cc21 | inactive |
| COc1cc(Cl)c(NC(=O)CC(C)S(=O)(=O)c2cc3c(cc2C)NC(=O)CO3)c(OC)c1 (stereo unspecified) | inactive |
| COc1cccc(-c2nc(CS(=O)(=O)CC(=O)N3CCN(c4cc(C)ccc4C)CC3)c(C)o2)c1 | inactive |
| NS(=O)(=O)c1ccc(Nc2nc(-c3ccccc3)cs2)cc1 | inactive |
| CC(NC(=O)CCc1cn(Cc2ccccc2Cl)c2ccccc12)c1ccccc1 (stereo unspecified) | inactive |
| O=S(=O)(c1ccc(Cl)cc1)c1nnn2c1nc(NC1CCCC1)c1sccc12 | inactive |
| Cc1cc(C)n2nc(C(=O)Oc3ccc4c(c3)OCO4)nc2n1 | 12.5 µM (active) |
| COc1ccc(NC(=O)NC(C)c2c(-n3cccc3)sc(C)c2C)cc1OC (stereo unspecified) | inactive |

| Compound | Potency |
| --- | --- |
| O=C(CN1C(=O)COc2ccc(Cl)cc21)Nc1ccc(N2CCOCC2)cc1 | inactive |
| CCN(CC)S(=O)(=O)c1cc([N+](=O)[O-])ccc1N=Nc1c(O)n(C)c2ccccc12 | inactive |
| O=c1c2cccnc2n(Cc2cccc(F)c2)c(=O)n1Cc1ccccc1Cl | inactive |
| Cc1ccc(S(=O)(=O)Nc2ccccc2CNc2c(C)n(C)n(-c3ccccc3)c2=O)cc1 | 28.2 µM (active) |
| O=C(Nc1ccccc1)Nc1ccc(C(F)(F)F)cn1 | inactive |
| COc1ccccc1CNc1ccc(-c2nc(-c3ccccc3C)no2)cc1[N+](=O)[O-] | inactive |
| CNC(=S)Nc1ccc([N+](=O)[O-])cc1 | inactive |
| COc1ccc(N2CCN(S(=O)(=O)c3ccc4c(c3)CC(=O)N4)CC2)cc1 | 59.8 µM (active) |
| CCCOc1cccc(C(=O)Nc2cccc(NC(=O)c3ccc(C(C)(C)C)cc3)c2)c1 | inactive |
| COc1cc(OC)nc(NC(=O)CCl)n1 | inactive |
| O=[N+]([O-])c1ccccc1Nc1ccc(O)cc1 | 10 µM (active) |
| Cc1ccc2nc(C)cc(N/N=C/c3ccc(F)cc3)c2c1 | inactive |
| CCN(CC)S(=O)(=O)c1ccc(N2CCOCC2)c(C(=O)O)c1 | inactive |
| CCCS(=O)(=O)Nc1c(C(=O)O)[nH]c2ccccc12 | 3.55 µM (active) |
| O=C(O)C1CCN(c2ccc([N+](=O)[O-])cc2[N+](=O)[O-])CC1 | inactive |
| CCn1c2ccccc2c2cc(NC(=O)CNC)ccc21 | inactive |
| O=C(CN1CCN(c2ccc(O)cc2)CC1)Nc1ccc(-c2ccccc2)cc1 | 10 µM (active) |
| COc1ccc2c(Sc3ccc(C)cc3)c(C(=O)NC(C)c3ccccc3)[nH]c2c1 (stereo unspecified) | inactive |
| COC(=O)c1cccc(Cn2nnc3sc4c(c3c2=O)CCC(C(C)(C)C)C4)c1 (stereo unspecified) | inactive |
| COc1ccc2c(c1)Cc1sc(NC(=O)c3ccccc3Br)nc1-2 | inactive |
| O=[N+]([O-])c1ccc(N/N=C/c2ccccc2)cc1 | inactive |
| CCc1ccc(NC(=O)C2CCCN2S(=O)(=O)c2ccc3nc(-c4ccccc4)[nH]c3c2)cc1 (stereo unspecified) | inactive |

| Compound | Potency |
| --- | --- |
| Cc1ccc(NC(=O)c2nc(S(=O)(=O)Cc3cccc(C)c3)ncc2Cl)cc1 | inactive |
| CSc1nc(-c2ccccc2Cl)nc2c1Cc1c(CO)cnc(C)c1O2 | inactive |
| O=C(CSC1=Nc2ccccc2C2=NC(CC(=O)NCc3ccco3)C(=O)N12)NCc1ccco1 (stereo unspecified) | inactive |
| Cc1c(CC(=O)N2CCN(C(=O)C3COc4ccccc4O3)CC2)c(=O)oc2c(O)c(O)ccc12 (stereo unspecified) | 6.31 µM (active) |
| Cc1cc(C)c2c(-n3cccc3)c(C(=O)NNS(=O)(=O)c3ccc(F)cc3)sc2n1 | 31.6 µM (active) |
| O=C(Nc1ccc2nc(SCC(=O)N3CCCc4ccccc43)sc2c1)c1ccc(Cl)cc1 | inactive |
| Cc1c(Cl)cccc1NC(=O)C1CCCN(C(=O)c2cnn(-c3ccccc3)c2-n2cccc2)C1 (stereo unspecified) | inactive |
| CC1CCN(c2nc3ccc(C(=O)N4CCN(c5ccccc5)CC4)cc3s2)CC1 | inactive |
| O=C(CN1CCN(c2ccccc2)CC1)Nc1ccc(F)cc1 | inactive |
| COc1ccc2c(c1)C(C)=CC(C)(C)N2C(=O)Nc1ccccc1 | 35.5 µM (active) |
| COc1ccc(Cn2cc(C(=O)c3ccc(C)cc3)c(=O)c3cc(OC)c(OC)cc32)cc1 | inactive |
| O=C1CC(=O)Nc2cc(S(=O)(=O)N3CCN(c4cccc(C(F)(F)F)c4)CC3)ccc2N1 | inactive |
| CCOc1ccc(N(CC)S(=O)(=O)N2CCCC(C(=O)NCc3ccc(SC)cc3)C2)cc1 (stereo unspecified) | inactive |
| O=C(O)c1[nH]c2ccccc2c1C(c1cccc(O)c1)c1c(C(=O)O)[nH]c2ccccc12 | inactive |
| CCCC(=O)Nc1c(O)c2ccccc2[nH]c1=O | inactive |
| COc1ccccc1CNC(=O)c1ccc(NC(=O)N2CC(C)Sc3ccccc32)cc1 (stereo unspecified) | inactive |
| O=C(Nc1ccc2nc(SCCOc3ccccc3)sc2c1)c1ccco1 | inactive |
| COC(=O)c1cc(S(=O)(=O)N2CCN(c3cc(Cl)ccc3C)CC2)c[nH]1 | inactive |
| CC(=O)C1(C)N(O)C(C)(C)C(c2cccs2)=[N+]1[O-] (stereo unspecified) | inactive |
| CCc1ccc(NC(=O)Cn2c(=O)n(CCC(=O)NCc3ccc4c(c3)OCO4)c(=O)c3ccccc32)cc1 | inactive |
| O=C(CSCc1cnn(-c2ccccc2)c1-n1cccc1)NCc1ccccc1Br | inactive |
| COc1cccc2c(N/N=C/c3ccco3)cc(C)nc12 | 8.84 µM (active) |
